# “And” between values parts separate entries of the source, which are not always exact repeats. Identical values can stand only once. Like-named read-outs stand apart in the source and are kept apart here.
# What was measured:
# Settings in all cases: concentration: 1 μM, replicates: in singlicate, n = 1
# PYK2 = test system: T1, PYK2
# T1 construct: gene PTK2B
# QSK = test system: QSK
# RAF1 = test system: RAF1
# RET = test system: RET
# RIOK1 = test system: RIOK1
# RIOK2 = test system: RIOK2
# RIOK3 = test system: RIOK3
# RIPK1 = test system: RIPK1
# RIPK2 = test system: RIPK2
# RIPK4 = test system: RIPK4
# 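Further: KINOMEscan kinase panel screen.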
Structure (SMILES),%Inh (PYK2),%Inh (QSK),%Inh (RAF1),%Inh (RET),%Inh (RIOK1),%Inh (RIOK2),%Inh (RIOK3),%Inh (RIPK1),%Inh (RIPK2),%Inh (RIPK4),%Inh (PYK2; 1 µM),%Inh (QSK; 1 µM),%Inh (RAF1; 1 µM),%Inh (RIOK1; 1 µM),%Inh (RIPK1; 1 µM),%Inh (RIPK2; 1 µM),%Inh (RIPK4; 1 µM),%Inh (RET; 1 µM),%Inh (RIOK3; 1 µM),%Inh (RIOK2; 1 µM)
CN1c2ccc(CNc3ccc(F)cc3)cc2-c2c(cnn2C)S1(=O)=O,0%,20%,0%,0%,18%,0%,14%,0%,2%,5%,–,–,–,–,–,–,–,–,–,–
CN(C(=O)c1ccc(-c2cc(-c3c[nH]nc3-c3ccccn3)ccn2)cc1)C1CCOCC1 [GW810083],0%,0%,0%,17%,54%,0%,33%,0%,0%,69%,–,–,–,–,–,–,–,–,–,–
CC(C)(CN)c1nc(-c2ccc(Cl)c(O)c2)c(-c2ccncc2)[nH]1.O=C(O)C(F)(F)F [SB-477794],–,–,–,99.9%,–,0%,0%,–,–,–,0% and 17%,91.5% and 86%,98.5% and 95.1%,0% and 1%,2% and 0%,92.7% and 90%,36% and 5%,–,–,–
Cn1ccc2ncnc(Oc3ccc(NC(=O)Nc4ccncc4)c(Cl)c3)c21,0%,0%,12%,1%,0%,0%,23%,0%,0%,0%,–,–,–,–,–,–,–,–,–,–
N#Cc1c(N2CCOCC2)sc(-c2ccn[nH]2)c1-c1ccc(Cl)cc1,0%,0%,11%,0%,0%,0%,0%,6%,0%,35%,–,–,–,–,–,–,–,–,–,–
Fc1ccc(-c2ncn(CCCN3CCOCC3)c2-c2ccccn2)cc1 [SB-211742],0%,0%,29%,7%,27%,0%,41%,0%,0%,0%,–,–,–,–,–,–,–,–,–,–
COc1ccc(CNC(=O)NC2CCN(c3ccnc(Nc4ccc(OC)cc4)n3)C2)cc1 (stereo not drawn) [GSK1379727],1%,0%,12%,15%,8%,0%,18%,50%,0%,0%,–,–,–,–,–,–,–,–,–,–
COc1cc2c(cc1OCCN1CCN(C)CC1)ncc1c3ccc(C#N)cc3[nH]c21,2%,67%,0%,29%,93.1%,24%,85%,14%,49%,15%,–,–,–,–,–,–,–,–,–,–
O=c1cc(N2CCOCC2)nc2n(Cc3cccc(F)c3)ccn12 [GSK2297430],22%,0%,0%,31%,35%,11%,35%,0%,0%,0%,–,–,–,–,–,–,–,–,–,–
CCc1ccnc(/C=C/c2n[nH]c3cc(Sc4ccccc4C(=O)NC)ccc23)c1,0%,0%,0%,83%,0%,0%,0%,0%,43%,0%,–,–,–,–,–,–,–,–,–,–
Fc1ccc(-c2ncn(CCCN3CCOCC3)c2-c2cccnc2)cc1 [SB-211743],0%,0%,9%,3%,17%,53%,0%,0%,0%,4%,–,–,–,–,–,–,–,–,–,–
CC(C)Oc1ccc2c(-c3ccnc(Nc4ccc(N5CCN(C)CC5)cc4)n3)cnn2n1 [GW696155],42%,23%,0%,56%,99.9%,90%,95.4%,40%,15%,27%,–,–,–,–,–,–,–,–,–,–
N#Cc1ccc(-c2cc(-c3c[nH]nc3-c3ccccn3)ccn2)cc1 [GW693028],0%,12%,1%,12%,0%,0%,0%,0%,49%,5%,–,–,–,–,–,–,–,–,–,–
COc1ccc(Nc2ncc(C#N)c(Nc3ccccc3C(N)=O)n2)cc1N1CCN(C)CC1.Cl [GSK1558669],99.2%,94.7%,32%,99.9%,100%,98.7%,79%,74%,76%,98.9%,–,–,–,–,–,–,–,–,–,–
COc1cc(Nc2nccc(N3CCC(NC(=O)c4cccc(NC(C)=O)c4)C3)n2)cc(OC)c1OC (stereo not drawn) [GSK1379754],14%,0%,0%,29%,82%,5%,61%,0%,0%,28%,–,–,–,–,–,–,–,–,–,–
Cc1nnc(-c2ccc3ncc(-c4ccc(S(C)=O)cc4)n3c2)o1 (stereo not drawn),0%,0%,49%,9%,0%,0%,0%,0%,21%,24%,–,–,–,–,–,–,–,–,–,–
Cc1ccc(NC(=O)c2ccnc(N3CCN(C)CC3)c2)cc1-c1ccc(C(=O)NCC2CC2)cc1 [GW775604],0%,0%,10%,0%,0%,0%,0%,0%,0%,0%,–,–,–,–,–,–,–,–,–,–

Structure (SMILES),%Inh (PYK2),%Inh (QSK),%Inh (RAF1),%Inh (RET),%Inh (RIOK1),%Inh (RIOK2),%Inh (RIOK3),%Inh (RIPK1),%Inh (RIPK2),%Inh (RIPK4),%Inh (PYK2; 1 µM),%Inh (QSK; 1 µM),%Inh (RAF1; 1 µM),%Inh (RIOK1; 1 µM),%Inh (RIPK1; 1 µM),%Inh (RIPK2; 1 µM),%Inh (RIPK4; 1 µM),%Inh (RET; 1 µM),%Inh (RIOK3; 1 µM),%Inh (RIOK2; 1 µM)
CCCCCc1nc2c(N)ncnc2n1CCCCC [SKF-97255],21%,7%,11%,0%,0%,0%,0%,0%,22%,7%,–,–,–,–,–,–,–,–,–,–
CN(C1=C(c2ccccc2)C(=O)NC1=O)c1ccccc1 [SB-334860],0%,0%,18%,0%,0%,4%,0%,30%,44%,20%,–,–,–,–,–,–,–,–,–,–
O=c1cc(N2CCOCC2)nc2n(Cc3cccc(C(F)(F)F)c3)ccn12 [GSK2297543],3%,3%,5%,0%,26%,7%,19%,10%,12%,0%,–,–,–,–,–,–,–,–,–,–
Cl.Cl.Cl.Fc1ccc(-c2ncn(C3CCNCC3)c2-c2ccnc(Nc3ccccc3)n2)cc1 [SB-238039],–,0%,–,–,–,0%,–,–,–,–,0% and 12%,–,18% and 8%,11% and 52%,35% and 0%,76% and 65%,13% and 42%,8% and 20%,3% and 32%,–
Cc1c(Cn2c(C)nn3c(=O)cc(N4CCOC(C)C4)nc23)cccc1C(F)(F)F (stereo not drawn) [GSK2344444],0%,4%,0%,1%,27%,10%,0%,0%,0%,7%,–,–,–,–,–,–,–,–,–,–
NCCNS(=O)(=O)c1ccc(-c2ccnc3[nH]ccc23)cc1 [GSK977617],–,–,–,–,–,–,–,–,0%,–,31% and 21%,6% and 15%,2% and 0%,91.4%,9% and 8%,–,50% and 29%,28% and 19%,78% and 84%,93.8% and 88%
C[C@@H](Oc1cc(-n2cnc3ccc(NC(=O)NC(C)(C)C)cc32)sc1C(N)=O)c1ccccc1Cl [GSK346294],0%,0%,0%,24%,56%,0%,34%,21%,14%,4%,–,–,–,–,–,–,–,–,–,–
CC(C)(C)n1cnc2c(N)ncnc21 [SKF-97359],0%,0%,15%,19%,2%,0%,0%,0%,0%,67%,–,–,–,–,–,–,–,–,–,–
Fc1ccc(-c2nn3c(OCC(F)(F)F)cccc3c2-c2ccncc2)cc1 [GW514784],1%,0%,8%,0%,39%,0%,5%,0%,43%,0%,–,–,–,–,–,–,–,–,–,–
O=C(c1ccc(-c2cc(-c3c[nH]nc3-c3ccccn3)ccn2)cc1)N1CCOCC1 [GW812171],0%,0%,9%,0%,8%,0%,7%,0%,1%,2%,–,–,–,–,–,–,–,–,–,–
c1ccc(-c2cc(-c3c[nH]nc3-c3ccccn3)ccn2)cc1 [GW576604],0%,0%,4%,16%,37%,1%,25%,0%,94.6%,0%,–,–,–,–,–,–,–,–,–,–
Cc1cn2c(=O)cc(N3CCOCC3)nc2n1Cc1cccc(Cl)c1Cl [GSK2334006],13%,0%,22%,21%,56%,29%,4%,0%,14%,6%,–,–,–,–,–,–,–,–,–,–
O=c1cc(N2CCOCC2)nc2n(Cc3cccc4ccccc34)ccn12 [GSK2333389],17%,7%,0%,80%,8%,47%,0%,0%,0%,0%,–,–,–,–,–,–,–,–,–,–
c1ccc(-c2n[nH]cc2-c2ccnc3ccccc23)nc1 [GW271431],9%,0%,2%,0%,58%,11%,26%,20%,23%,2%,–,–,–,–,–,–,–,–,–,–
O=C(NOCC1CC1)c1ccc(F)c(F)c1Nc1ccc(I)cc1Cl,0%,0%,0%,17%,7%,0%,0%,0%,0%,100%,–,–,–,–,–,–,–,–,–,–
Cn1cc(-c2ccc3c(c2)CCN3C(=O)Cc2ccccc2Cl)c2c(N)ncnc21 [GSK2608885],38%,23%,94.9%,99.9%,23%,0%,21%,0%,99.4%,0%,–,–,–,–,–,–,–,–,–,–

# Source: article PMC5540273 (PLoS ONE, 2017)
